Results taken from the supplement of paper PMC11732987, “Enantioselective OTUD7B fragment discovery through chemoproteomics screening and high-throughput optimisation” (Communications Chemistry, 2025).

Tests used:
Experiment in all cases: log2 ratio of Biotin-Ahx-Ub-VS probe labelling (fragment/DMSO); higher = less target engagement (more negative = stronger competition), active = hit call of the paper (q ≤ 0.05, log2 ratio ≤ -1)
Settings in all cases: compound concentration: 200 uM; treatment time: 3 h
[1] = target: T1, USP42 (UniProt Q9H9J4)
T1 sequence (whole entry): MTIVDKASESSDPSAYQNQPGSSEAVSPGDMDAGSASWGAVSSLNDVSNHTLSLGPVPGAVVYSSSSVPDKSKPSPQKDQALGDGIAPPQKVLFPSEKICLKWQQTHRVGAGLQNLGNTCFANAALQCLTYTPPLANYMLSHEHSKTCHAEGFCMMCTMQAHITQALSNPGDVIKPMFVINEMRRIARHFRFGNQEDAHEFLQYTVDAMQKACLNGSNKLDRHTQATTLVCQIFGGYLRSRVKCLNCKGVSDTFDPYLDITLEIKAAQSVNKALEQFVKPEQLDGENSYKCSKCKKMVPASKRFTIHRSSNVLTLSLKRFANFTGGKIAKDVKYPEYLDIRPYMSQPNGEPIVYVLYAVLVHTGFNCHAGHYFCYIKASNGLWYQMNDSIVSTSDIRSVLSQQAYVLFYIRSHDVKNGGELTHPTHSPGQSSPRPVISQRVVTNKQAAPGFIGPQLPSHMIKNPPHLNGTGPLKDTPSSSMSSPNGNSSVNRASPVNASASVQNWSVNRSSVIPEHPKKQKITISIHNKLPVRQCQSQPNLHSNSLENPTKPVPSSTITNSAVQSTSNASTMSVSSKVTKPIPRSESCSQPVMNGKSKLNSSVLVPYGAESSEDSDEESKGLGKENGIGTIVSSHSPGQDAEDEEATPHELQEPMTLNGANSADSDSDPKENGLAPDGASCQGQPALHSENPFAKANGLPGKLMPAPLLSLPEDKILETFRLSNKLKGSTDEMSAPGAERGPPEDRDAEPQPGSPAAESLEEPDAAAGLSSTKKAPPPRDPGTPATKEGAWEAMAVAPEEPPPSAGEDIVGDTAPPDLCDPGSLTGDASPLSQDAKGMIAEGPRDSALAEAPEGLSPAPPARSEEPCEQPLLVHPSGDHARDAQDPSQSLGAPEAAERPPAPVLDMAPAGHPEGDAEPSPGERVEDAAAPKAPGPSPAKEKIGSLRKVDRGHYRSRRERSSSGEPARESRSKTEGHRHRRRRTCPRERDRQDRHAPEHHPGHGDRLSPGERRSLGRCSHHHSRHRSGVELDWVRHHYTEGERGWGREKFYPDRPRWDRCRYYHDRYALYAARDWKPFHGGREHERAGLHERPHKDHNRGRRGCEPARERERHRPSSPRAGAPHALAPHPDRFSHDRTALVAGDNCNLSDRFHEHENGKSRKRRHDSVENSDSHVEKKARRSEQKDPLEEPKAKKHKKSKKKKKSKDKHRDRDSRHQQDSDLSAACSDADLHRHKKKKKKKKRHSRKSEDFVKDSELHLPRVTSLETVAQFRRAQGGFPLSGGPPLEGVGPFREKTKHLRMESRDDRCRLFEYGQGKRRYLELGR
Procedure, shortened: (§1)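 Triplicate samples of HEK293T lysate, 495 µg each, received fragment at 200 µM or vehicle for 3 h, followed by Biotin-Ahx-Ub-VS (0.5 µM final) for 1 h. After NeutrAvidin enrichment of labelled DUBs and LysC/trypsin digestion, peptides were run by diaPASEF LC-MS/MS. The values are average log2 fragment/vehicle ratios from global-median-normalised Spectronaut label-free quantities, tested by unpaired t-test on proteins having ≥2 unique peptides.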

[2] = target: USP46 (UniProt P62068)
Procedure, shortened: as §1

[3] = target: T2, USP47 (UniProt Q96K76)
T2 sequence (whole entry): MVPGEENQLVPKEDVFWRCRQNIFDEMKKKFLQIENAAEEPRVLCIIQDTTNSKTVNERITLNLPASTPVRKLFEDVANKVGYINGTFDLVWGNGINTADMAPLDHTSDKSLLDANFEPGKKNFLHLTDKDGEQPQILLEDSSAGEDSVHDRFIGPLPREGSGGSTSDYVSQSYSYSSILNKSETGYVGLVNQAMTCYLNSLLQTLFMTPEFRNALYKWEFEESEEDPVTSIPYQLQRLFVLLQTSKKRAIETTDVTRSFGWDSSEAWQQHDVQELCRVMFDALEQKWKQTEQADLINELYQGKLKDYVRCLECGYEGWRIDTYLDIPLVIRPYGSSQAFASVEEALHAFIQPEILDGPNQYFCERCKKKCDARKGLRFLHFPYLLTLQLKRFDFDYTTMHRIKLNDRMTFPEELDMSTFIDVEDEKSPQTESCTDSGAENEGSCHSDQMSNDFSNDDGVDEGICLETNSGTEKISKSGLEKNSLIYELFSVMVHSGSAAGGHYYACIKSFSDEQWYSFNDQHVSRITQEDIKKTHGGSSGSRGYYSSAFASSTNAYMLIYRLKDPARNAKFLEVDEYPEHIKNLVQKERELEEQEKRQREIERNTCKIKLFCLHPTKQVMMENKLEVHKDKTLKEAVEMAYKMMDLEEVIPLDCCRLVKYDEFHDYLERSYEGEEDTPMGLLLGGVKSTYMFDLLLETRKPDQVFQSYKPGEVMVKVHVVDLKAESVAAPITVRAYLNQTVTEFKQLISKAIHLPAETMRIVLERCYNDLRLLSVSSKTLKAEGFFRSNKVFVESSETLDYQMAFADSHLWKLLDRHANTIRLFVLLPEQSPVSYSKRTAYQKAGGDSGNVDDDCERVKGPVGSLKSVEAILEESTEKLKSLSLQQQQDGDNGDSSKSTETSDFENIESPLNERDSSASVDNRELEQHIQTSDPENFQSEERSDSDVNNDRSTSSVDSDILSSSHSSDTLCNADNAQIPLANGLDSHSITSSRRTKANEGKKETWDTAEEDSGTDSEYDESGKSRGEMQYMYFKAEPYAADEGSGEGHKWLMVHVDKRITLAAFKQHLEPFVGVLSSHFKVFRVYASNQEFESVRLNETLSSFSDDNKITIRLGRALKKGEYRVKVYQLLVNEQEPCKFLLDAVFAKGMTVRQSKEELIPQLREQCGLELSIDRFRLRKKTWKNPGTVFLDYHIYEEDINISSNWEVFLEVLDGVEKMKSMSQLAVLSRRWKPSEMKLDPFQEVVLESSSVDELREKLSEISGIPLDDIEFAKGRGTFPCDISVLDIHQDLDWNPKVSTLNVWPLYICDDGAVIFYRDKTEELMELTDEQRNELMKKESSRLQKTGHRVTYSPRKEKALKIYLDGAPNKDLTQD
Procedure, shortened: as §1

[4] = target: T3, USP48 (UniProt Q86UV5)
T3 sequence (whole entry): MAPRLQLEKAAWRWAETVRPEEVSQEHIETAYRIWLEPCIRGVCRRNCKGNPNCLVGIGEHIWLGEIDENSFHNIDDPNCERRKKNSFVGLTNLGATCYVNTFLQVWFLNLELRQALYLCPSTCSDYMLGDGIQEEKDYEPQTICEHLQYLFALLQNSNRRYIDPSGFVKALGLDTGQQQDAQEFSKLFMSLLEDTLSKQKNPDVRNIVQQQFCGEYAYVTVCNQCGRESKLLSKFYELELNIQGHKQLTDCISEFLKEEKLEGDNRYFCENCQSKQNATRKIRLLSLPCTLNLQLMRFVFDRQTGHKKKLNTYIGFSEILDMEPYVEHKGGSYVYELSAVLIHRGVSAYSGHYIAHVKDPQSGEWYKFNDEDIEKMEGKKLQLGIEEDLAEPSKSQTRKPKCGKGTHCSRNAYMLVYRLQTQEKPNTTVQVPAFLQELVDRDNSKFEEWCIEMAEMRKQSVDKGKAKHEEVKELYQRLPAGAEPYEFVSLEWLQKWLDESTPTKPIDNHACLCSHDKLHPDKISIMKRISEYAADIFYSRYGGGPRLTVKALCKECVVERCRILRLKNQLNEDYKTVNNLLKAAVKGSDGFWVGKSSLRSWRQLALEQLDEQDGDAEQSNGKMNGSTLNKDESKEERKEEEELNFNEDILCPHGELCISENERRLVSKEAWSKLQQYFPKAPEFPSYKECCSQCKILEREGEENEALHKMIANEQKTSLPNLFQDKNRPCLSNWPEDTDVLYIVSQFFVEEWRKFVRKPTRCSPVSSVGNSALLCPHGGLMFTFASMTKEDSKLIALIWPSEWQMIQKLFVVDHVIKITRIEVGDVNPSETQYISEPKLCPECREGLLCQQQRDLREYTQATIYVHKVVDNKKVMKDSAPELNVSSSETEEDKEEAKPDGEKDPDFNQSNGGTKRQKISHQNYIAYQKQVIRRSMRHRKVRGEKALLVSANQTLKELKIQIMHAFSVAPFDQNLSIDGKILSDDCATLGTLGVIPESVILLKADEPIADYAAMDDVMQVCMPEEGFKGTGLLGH
Procedure, shortened: as §1

[5] = target: T4, USP5 (UniProt P45974)
T4 sequence (whole entry): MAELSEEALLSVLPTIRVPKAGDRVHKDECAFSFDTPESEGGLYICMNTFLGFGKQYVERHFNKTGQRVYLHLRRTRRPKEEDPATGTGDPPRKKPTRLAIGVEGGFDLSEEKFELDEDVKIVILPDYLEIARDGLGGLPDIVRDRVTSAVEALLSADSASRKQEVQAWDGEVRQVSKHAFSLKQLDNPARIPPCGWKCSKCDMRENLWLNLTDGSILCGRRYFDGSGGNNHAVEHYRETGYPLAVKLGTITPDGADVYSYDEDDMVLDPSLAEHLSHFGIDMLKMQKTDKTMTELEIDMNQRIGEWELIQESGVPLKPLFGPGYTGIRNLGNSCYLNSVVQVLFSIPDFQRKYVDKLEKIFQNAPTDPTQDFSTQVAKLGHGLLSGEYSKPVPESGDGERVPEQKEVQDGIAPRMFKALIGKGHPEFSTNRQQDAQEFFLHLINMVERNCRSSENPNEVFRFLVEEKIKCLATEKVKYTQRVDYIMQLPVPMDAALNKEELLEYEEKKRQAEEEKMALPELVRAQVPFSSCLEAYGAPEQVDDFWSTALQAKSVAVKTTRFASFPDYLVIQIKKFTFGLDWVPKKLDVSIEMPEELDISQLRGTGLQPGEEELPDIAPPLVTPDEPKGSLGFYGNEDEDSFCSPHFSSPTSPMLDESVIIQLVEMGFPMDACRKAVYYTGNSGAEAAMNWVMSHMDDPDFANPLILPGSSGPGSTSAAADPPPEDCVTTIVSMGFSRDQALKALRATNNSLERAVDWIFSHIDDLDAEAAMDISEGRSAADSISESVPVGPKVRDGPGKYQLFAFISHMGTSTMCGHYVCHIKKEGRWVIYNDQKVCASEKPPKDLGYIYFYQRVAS
Procedure, shortened: as §1

[6] = target: USP54 (UniProt Q70EL1)
Procedure, shortened: as §1

[7] = target: USP7 (UniProt Q93009)
Procedure, shortened: as §1

[8] = target: T5, USP8 (UniProt P40818)
T5 sequence (whole entry): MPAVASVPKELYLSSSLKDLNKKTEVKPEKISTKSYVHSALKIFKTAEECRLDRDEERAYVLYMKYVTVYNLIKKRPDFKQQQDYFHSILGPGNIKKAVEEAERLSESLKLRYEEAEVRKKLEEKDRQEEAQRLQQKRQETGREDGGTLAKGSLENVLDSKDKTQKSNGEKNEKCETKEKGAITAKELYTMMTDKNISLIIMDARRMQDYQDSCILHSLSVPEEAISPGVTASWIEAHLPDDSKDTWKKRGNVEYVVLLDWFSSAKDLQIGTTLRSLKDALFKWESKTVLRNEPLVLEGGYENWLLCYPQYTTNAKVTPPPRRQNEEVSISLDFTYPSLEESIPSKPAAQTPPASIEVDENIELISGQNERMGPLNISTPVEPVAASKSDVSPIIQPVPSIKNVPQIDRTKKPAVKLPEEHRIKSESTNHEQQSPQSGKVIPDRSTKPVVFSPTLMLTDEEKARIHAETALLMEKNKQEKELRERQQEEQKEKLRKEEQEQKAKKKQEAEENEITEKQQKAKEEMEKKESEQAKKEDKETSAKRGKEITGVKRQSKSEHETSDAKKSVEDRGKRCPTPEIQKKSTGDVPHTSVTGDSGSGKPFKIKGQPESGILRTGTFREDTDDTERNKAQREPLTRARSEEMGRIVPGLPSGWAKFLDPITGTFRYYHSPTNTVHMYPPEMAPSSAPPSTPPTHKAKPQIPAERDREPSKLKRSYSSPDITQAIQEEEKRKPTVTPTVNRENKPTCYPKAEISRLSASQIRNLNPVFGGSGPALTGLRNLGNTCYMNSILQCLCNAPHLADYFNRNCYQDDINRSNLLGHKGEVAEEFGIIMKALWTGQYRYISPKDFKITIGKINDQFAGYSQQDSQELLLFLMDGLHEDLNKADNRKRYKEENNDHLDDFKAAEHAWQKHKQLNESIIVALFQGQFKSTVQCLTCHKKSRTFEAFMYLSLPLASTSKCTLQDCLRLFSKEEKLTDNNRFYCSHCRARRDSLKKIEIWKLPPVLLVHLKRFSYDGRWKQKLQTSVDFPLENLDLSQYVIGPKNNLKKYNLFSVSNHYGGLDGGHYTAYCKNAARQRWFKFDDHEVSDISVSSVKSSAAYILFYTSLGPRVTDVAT
Procedure, shortened: as §1

[9] = target: USP9X (UniProt Q93008)
Procedure, shortened: as §1

[10] = target: UniProt O00487
Procedure, shortened: as §1

Measured: log2 ratio of Biotin-Ahx-Ub-VS probe labelling

USP9X, sequence (Q93008 whole entry): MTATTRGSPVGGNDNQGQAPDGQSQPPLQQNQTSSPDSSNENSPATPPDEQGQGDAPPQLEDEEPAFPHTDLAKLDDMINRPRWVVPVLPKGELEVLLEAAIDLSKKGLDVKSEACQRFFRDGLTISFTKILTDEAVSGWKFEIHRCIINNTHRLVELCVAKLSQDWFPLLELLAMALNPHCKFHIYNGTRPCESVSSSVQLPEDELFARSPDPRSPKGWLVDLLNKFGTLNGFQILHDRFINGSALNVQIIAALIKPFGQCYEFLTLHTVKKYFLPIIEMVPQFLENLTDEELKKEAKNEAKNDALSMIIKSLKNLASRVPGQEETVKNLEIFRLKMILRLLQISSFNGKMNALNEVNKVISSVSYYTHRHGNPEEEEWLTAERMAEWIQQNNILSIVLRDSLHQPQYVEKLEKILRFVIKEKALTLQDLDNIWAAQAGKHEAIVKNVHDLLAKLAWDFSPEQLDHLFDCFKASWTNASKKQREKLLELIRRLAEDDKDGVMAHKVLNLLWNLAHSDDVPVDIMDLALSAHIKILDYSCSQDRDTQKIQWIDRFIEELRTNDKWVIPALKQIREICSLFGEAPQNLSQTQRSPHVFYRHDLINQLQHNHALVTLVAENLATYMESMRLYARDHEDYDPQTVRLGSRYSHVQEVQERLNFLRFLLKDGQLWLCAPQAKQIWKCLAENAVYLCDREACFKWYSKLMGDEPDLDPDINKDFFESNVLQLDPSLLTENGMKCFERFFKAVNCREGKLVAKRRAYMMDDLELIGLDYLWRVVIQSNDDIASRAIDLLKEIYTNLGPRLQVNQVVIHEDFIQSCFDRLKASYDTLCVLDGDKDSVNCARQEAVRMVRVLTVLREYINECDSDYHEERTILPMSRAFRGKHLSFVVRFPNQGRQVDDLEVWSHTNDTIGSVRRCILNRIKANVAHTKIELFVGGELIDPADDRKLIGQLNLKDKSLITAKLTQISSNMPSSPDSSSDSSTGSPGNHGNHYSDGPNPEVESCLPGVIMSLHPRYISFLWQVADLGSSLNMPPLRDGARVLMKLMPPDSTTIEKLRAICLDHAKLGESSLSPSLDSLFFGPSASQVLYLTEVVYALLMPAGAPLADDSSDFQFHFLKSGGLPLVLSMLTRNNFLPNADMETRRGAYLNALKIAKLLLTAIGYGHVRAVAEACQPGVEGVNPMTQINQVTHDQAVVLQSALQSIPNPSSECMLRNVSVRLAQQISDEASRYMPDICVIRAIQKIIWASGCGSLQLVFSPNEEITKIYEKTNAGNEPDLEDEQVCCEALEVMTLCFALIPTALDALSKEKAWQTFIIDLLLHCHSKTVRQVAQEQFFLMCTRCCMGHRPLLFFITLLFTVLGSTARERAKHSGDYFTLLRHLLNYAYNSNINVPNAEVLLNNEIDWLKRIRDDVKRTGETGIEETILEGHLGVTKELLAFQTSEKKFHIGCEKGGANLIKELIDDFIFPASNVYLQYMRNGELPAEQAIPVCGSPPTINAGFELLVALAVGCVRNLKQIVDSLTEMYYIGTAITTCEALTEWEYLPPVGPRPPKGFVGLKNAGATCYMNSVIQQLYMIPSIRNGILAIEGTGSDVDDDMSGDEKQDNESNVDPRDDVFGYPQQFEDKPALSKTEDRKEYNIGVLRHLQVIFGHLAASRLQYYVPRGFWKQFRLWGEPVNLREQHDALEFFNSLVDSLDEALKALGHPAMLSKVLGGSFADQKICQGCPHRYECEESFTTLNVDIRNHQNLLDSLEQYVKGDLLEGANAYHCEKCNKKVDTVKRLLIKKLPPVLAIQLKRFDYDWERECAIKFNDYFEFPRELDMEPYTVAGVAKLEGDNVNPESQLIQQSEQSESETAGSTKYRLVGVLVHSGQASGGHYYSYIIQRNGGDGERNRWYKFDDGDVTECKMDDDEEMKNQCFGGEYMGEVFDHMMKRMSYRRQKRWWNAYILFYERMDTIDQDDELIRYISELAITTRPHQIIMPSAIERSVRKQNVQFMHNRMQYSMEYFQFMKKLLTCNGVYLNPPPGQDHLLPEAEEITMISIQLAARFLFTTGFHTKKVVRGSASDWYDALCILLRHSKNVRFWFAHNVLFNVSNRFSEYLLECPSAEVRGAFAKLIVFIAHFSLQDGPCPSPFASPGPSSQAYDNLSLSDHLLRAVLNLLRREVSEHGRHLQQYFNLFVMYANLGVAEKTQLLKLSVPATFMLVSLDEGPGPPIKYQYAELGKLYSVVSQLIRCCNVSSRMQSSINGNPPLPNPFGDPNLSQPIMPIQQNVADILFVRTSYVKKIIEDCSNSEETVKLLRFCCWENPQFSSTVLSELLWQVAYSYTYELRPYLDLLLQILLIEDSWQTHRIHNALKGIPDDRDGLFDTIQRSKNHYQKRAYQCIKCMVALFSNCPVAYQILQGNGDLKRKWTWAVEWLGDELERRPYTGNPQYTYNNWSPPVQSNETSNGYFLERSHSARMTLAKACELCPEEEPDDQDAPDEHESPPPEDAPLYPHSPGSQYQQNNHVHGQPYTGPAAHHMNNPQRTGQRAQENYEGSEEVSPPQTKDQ
UniProt O00487, sequence (O00487 whole entry): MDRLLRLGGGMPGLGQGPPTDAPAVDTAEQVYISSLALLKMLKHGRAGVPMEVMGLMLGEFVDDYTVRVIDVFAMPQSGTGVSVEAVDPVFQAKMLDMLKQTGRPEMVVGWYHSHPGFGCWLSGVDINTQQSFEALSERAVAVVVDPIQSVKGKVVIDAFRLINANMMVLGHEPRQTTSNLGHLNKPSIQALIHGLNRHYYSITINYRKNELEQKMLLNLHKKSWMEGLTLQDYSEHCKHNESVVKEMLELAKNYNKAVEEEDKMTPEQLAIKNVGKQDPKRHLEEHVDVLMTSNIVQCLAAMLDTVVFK
USP54, sequence (Q70EL1 whole entry): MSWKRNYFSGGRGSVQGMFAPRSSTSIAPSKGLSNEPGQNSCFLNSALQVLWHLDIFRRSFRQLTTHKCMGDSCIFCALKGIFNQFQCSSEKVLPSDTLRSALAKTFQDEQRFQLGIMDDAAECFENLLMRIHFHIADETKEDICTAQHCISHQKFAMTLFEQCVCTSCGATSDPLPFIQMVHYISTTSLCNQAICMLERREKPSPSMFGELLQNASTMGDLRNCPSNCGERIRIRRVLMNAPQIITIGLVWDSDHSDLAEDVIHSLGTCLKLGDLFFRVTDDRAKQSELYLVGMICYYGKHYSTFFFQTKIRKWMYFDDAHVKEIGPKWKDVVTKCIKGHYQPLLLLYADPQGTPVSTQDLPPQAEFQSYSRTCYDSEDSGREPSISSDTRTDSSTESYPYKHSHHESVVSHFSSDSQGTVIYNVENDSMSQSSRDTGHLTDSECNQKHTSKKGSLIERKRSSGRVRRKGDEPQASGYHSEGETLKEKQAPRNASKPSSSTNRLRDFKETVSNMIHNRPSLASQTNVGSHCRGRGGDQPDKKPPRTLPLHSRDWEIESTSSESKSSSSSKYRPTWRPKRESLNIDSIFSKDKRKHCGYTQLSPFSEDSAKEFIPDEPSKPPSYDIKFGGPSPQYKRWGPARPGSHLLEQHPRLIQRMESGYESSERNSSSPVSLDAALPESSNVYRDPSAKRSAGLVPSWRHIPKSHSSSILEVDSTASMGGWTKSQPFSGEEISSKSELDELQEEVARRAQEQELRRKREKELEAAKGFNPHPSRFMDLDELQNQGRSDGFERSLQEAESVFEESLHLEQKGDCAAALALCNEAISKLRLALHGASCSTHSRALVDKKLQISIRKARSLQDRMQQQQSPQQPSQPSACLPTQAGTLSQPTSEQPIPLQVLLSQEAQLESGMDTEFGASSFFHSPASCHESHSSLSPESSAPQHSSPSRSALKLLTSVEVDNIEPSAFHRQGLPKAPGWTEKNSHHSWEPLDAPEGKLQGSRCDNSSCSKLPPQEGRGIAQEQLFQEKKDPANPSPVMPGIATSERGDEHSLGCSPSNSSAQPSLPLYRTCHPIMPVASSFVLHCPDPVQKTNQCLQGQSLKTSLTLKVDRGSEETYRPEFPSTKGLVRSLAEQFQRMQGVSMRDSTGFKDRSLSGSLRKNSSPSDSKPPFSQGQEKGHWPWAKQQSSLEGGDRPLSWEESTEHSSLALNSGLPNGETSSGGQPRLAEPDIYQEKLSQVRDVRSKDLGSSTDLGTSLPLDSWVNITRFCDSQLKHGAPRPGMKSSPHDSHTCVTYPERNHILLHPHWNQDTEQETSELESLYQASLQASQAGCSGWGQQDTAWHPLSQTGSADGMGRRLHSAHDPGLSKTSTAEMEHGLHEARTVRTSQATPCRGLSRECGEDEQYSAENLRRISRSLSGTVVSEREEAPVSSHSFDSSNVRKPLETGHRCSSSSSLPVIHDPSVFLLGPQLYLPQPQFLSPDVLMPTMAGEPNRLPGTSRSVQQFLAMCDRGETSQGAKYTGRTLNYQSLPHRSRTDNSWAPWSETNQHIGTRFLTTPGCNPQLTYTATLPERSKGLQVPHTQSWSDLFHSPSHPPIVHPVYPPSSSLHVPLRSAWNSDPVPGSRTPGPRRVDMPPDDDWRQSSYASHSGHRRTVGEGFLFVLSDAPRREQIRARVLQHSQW
USP46, sequence (P62068 whole entry): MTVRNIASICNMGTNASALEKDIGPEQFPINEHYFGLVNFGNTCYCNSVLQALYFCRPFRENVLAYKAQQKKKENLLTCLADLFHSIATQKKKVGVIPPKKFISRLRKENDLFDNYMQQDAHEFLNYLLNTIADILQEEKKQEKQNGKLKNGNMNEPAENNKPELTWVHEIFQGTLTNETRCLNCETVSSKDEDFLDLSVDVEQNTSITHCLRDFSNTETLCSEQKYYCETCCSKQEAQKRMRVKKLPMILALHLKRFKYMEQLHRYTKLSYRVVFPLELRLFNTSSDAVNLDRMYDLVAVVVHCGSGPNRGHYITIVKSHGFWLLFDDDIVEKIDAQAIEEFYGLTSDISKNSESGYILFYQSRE

O=C(CCl)NC1CCN(C(=O)C2CCCCC2)CC1
inactive: [1] 0.471 | [2] 0.262 | [3] 0.301 | [4] 0.136 | [5] -0.157 | [6] 0.282 | [7] -0.045 | [8] 0.139 | [9] 0.243 | [10] 0.0749
